These results are taken from PubChem BioAssay (NCATS).

Records with an inconclusive call do not appear. Activity calls are given as the source filed them. Unless noted, calls follow the shape of the dose curve; as a rule, active = well fitted curve in the direction sought with a large enough effect; inconclusive = small, poorly fitted or top-dose-only effect, or another doubt; inactive = no such curve, though single readings can be large; an effect the other way counts as inactive or inconclusive. A value given as a limit tells only on which side of the number the result lay.

Assay [1] concerns the target Cytochrome P450 3A4 (Homo sapiens) (UniProt P08684). In words: qHTS Assay for Inhibitors and Substrates of Cytochrome P450 3A4 (AID 884). Also: nearly all actives have a fitted effect of over 50% in size. Also: potency is read from the fitted curve at half-maximal effect. As to activity change, negative = inhibition: % is scaled to controls: 0 for no effect and ±100 for the full control effect. An outline of the steps:
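Luminescent readout of luciferin produced by CYP3A4 (20 nM) dealkylation of Luciferin-PPXE, 25 uM (its KM). NADPH-driven reaction ran 60 min at RT after 10 min compound preincubation; data scaled to 57 uM ketoconazole as 100% inhibition.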

Assay [2] can be described thus: Confirmation and Secondary Assay for Modulators of Hemoglobin Beta Chain Splicing at IVS2 654 locus (AID 910).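 Also: HeLa cells stably carrying EGFP split by mutant beta-globin IVS2-654 intron; % of control where 0% means no effect.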 An outline of the steps:
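HeLa cells stably expressing EGFP interrupted by β-globin IVS2-654 intron, seeded overnight in Opti-MEM/2% FCS, then treated 2 days at 37 °C. Restored splicing read as total peak GFP intensity per well by laser scanning cytometry (488 nm excitation, 500–520 nm emission); 500 nM antisense PNA as control.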

Assay [3] in a line: Confirmation and Secondary Assay for Modulators of Hemoglobin Beta Chain Splicing at IVS2 705 locus (AID 930).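 Also: HeLa cells stably expressing the EGFP-705 splicing reporter; GFP fluorescence per well restored by corrected splicing of the IVS2-705 intron in EGFP; % of control where 0% means no effect.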 An outline of the steps: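 First, HeLa EGFP-705 cells are seeded at 500/well in Optimem with 2% FCS and left overnight. Next, compound or DMSO is added for 2 days. Finally wells are laser-scanned and total peak GFP intensity scored.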
A short description of assay [4]: qHTS Assay for Lipid Storage Modulators (AID 1519; calls by dose curve). To be noted: Drosophila S3 cells, BODIPY lipid droplet/cell ratio, laser cytometry, cells loaded with oleic acid. The method, boiled down:
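Cells seeded at 5,000 per well were treated with compounds over a concentration series and loaded with oleic acid (400 uM, as added). Lipid droplet fluorescence (488 nm excitation, 500-530 nm channel) was read by laser-scanning cytometry and normalized to 20 uM Triacsin C.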

Assay [5] has as its target Ubiquitin carboxyl-terminal hydrolase 1 (Homo sapiens) (UniProt O94782). In words: Inhibitors of USP1/UAF1: Pilot qHTS (AID 504865). Also: nearly all actives have a fitted effect of over 35% in size. Also: potency is read from the fitted curve at half-maximal effect. The method, boiled down: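 In 50mM HEPES pH 7.8 containing 0.5mM EDTA, 1mM TCEP, 0.1 mg/ml BSA and 0.01% Tween-20, 1nM USP1/UAF1 is exposed to compound for 15 min, then Ub-Rho (150nM final) is added and fluorescence is read over time.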
Assay [6] has as its target Rap guanine nucleotide exchange factor 3 (Homo sapiens) (UniProt O95398). The assay is described as follows: Confirmatory qHTS for antagonist of cAMP-regulated guanine nucleotide exchange factor 3 (EPAC1) (AID 1645880).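 Also: plate controls were DMSO only for no effect and full effect of the ATA control for full effect; nearly all actives have a fitted effect of over 55% in size.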 An outline of the steps:
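Released BODIPY-GDP fluoresces less than Rap1-bound BODIPY-GDP; the signal is followed at 480/540 nm at 5-min intervals over 30 min, after 5 min at room temperature. Reactions contain 100 nM EPAC1, 250 nM RAP1B-BODIPY-GDP and 50 uM GDP; results are normalized to ATA and DMSO.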

The target is the same in assay [7]. The assay is described as follows: Confirmatory qHTS for agonist of cAMP-regulated guanine nucleotide exchange factor 3 (EPAC1) (AID 1645881).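 Also: EPAC1 catalysed release of BODIPY-GDP from Rap1B seen as fluorescence loss; 100% = effect of cAMP agonist control; nearly all actives have a fitted effect of over 75% in size.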
The target in assay [8] is Rap guanine nucleotide exchange factor 4 (Homo sapiens) (UniProt Q8WZA2). The assay is described as follows: Confirmatory qHTS for agonist of cAMP-regulated guanine nucleotide exchange factor 4 (EPAC2) (AID 1645884).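 Also: nucleotide exchange releases bodipy-GDP from Rap1 and this lowers its fluorescence; % is scaled to controls: 0 for no effect and ±100 for the full control effect; nearly all actives have a fitted effect of over 65% in size.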
For assay [9] the target is unchanged. In words: Confirmatory qHTS for antagonist of cAMP-regulated guanine nucleotide exchange factor 4 (EPAC2) (AID 1645885). Also: nearly all actives have a fitted effect of over 25% in size. Also: potency is read from the fitted curve at half-maximal effect.
The target in assay [10] is Cytochrome P450 3A4 (Homo sapiens) (UniProt P08684). The assay is described as follows: qHTS Assay for Activators of Cytochrome P450 3A4 (AID 885). Also: nearly all actives have a fitted effect of over 65% in size. An outline of the steps: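 Human CYP3A4 dealkylates Luciferin-PPXE to luciferin, which luciferase detection converts to light. Substrate was at its KM (25uM), buffer 200mM KPO4, reaction 60 min at RT.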
Assay [11] addresses Lysosomal acid glucosylceramidase (Homo sapiens) (UniProt P04062). The assay is described as follows: Glucocerebrosidase-p2 (AID 348; in the data active = potency below about 10 µM; also: potency is read from the fitted curve at half-maximal effect). The settings on record: purified GBA, blue fluorogenic substrate, 40 min. An outline of the steps: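 Normal human glucocerebrosidase (0.2 nM) with blue fluorogenic substrate (80 uM final) in citrate/phosphate pH 5.9 with 10mM sodium taurocholate, 0.01% tween-20; 40 min RT, NaOH/glycine stop; fluorescence Ex 365/Em 440; AC50 from a titration from 0.6 nM upwards.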

Assay [12] in a line: AP1 Signaling Pathway (AID 357; active = well fitted curve in either direction with a large enough effect, not every such curve was filed as active;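 also: ME-180 reporter cells stimulated with EGF at its EC50 level; % is scaled to controls: 0 for no effect and ±100 for the full control effect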). The settings on record: ME-180 AP-1-bla reporter, EGF-induced, beta-lactamase ratio, 5 h; at 7.69 µM (top of the series) unless noted. The method, boiled down: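 In this screen, ME-180 cells in Opti-MEM with 0.5% dialyzed FBS received EC50 EGF and compound titrations for 5 h. AP-1 reporter beta-lactamase was detected via CCF4 ratio, giving AC50 for positive and negative modulators.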

Assay [13] concerns the target Cytochrome P450 1A2 (Homo sapiens) (UniProt P05177). In words: p450-cyp1a2 (AID 410; calls by dose curve; also: potency is read from the fitted curve at half-maximal effect;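 as to activity change, negative = inhibition: -100% = full effect of reference inhibitor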). An outline of the steps: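 20nM CYP1A2, 100uM Luciferin-ME (=Km), 100mM KPO4; cpd 10 min RT; +NADPH regen, 60 min RT; stop/detect 20 min; luminescence. Normalized to furafylline 57 uM = full inhibition.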
Assay [14] is described as follows: Stat Signaling Pathway (AID 446; active = well fitted curve in either direction with a large enough effect, not every such curve was filed as active;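 also: ME-180 cervical cancer cells given 40 pM IL-6 alongside compound; SIE-controlled beta-lactamase reporter measured as 460/530 nm FRET emission ratio; % is scaled to controls: 0 for no effect and ±100 for the full control effect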). To be noted: ME-180 (cervical carcinoma) SIE beta-lactamase reporter, IL-6 stimulated, 5 h; at 7.69 µM (top of the series) unless noted. The method, boiled down:
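Normalization used AC90 stimulation (300 pM IL-6) and AC90 inhibition (125 nM pan-JAK inhibitor at 40 pM IL-6). The underlying signal is SIE-driven beta-lactamase in ME-180 cells after 5 h IL-6 exposure with compound.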

Assay [15] deals with Glucocorticoid receptor (Homo sapiens) (UniProt P04150). In words: GR-GFP Redistribution (AID 450;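 active = compounds whose dose series gives a full or clear partial fitted curve of increased nuclear translocation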; also: potency is read from the fitted curve at half-maximal effect). To be noted: U2OS GR-GFP nuclear translocation, laser cytometry, 2 h.
For assay [16] the target is unchanged. In words: GR-EFC Redistribution (AID 451; calls by dose curve; also: potency is read from the fitted curve at half-maximal effect). The settings on record: CHO-K1 GR-EFC translocation, beta-gal luminescence, 2 h. An outline of the steps:
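CHO-K1 cells expressing nuclear EA and GR-ED fragments of b-gal; compounds titrated up to 46 uM final, 2 h at 37 C. GR nuclear translocation read as complemented b-gal luminescence after 1 h RT detection.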

Assay [17] addresses Mitogen-activated protein kinase 10 (Mus musculus) (UniProt Q61831). In words: JNK3 AlphaScreen Assay (AID 530; active = well fitted curve in either direction with a large enough effect, not every such curve was filed as active;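 also: kinase came from lysate of stimulated human HepG2 cells; signal reports phosphorylation of biotinylated GST-cJun 1-79 at Ser73 with 10 µM ATP; % is scaled to controls: 0 for no effect and ±100 for the full control effect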). The method, boiled down:
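HepG2 lysate (IL-1b/TNFa pre-activated) + biotin-GST-cJun 1-79 + anti-pSer73 cJun; cpd titration, 15 min RT; ATP 10 uM start; Tris pH 7.6, MgCl2, DTT, vanadate; beads in EDTA buffer; AlphaScreen.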

Assay [18] has as its target 3',5'-cyclic-AMP phosphodiesterase 4B (Homo sapiens) (UniProt Q07343). The assay is described as follows: qHTS Assay for Inhibitors of PDE-IV (AID 607; active = well fitted activation curve with a large enough effect in the main read-out, with a control signal flat, not every such curve was filed as active; also: % of control where 0% means no effect). The method, boiled down:
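HEK293 ACTOne cells with CNG channel (1000/well), endogenous PDE4; membrane potential dye, compounds up to 22.9 uM final. Fluorescence Ex 535/Em 590; RO 20-1724 (100 uM final) as reference.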

The target of assay [19] is Cytochrome P450 2C19 (Homo sapiens) (UniProt P33261). The assay is described as follows: qHTS Assay for Inhibitors and Substrates of Cytochrome P450 2C19 (AID 899). Also: potency is read from the fitted curve at half-maximal effect; nearly all actives have a fitted effect of over 60% in size. The method, boiled down:
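Signal comes from luciferase acting on luciferin released by CYP2C19-mediated hydroxylation of Luciferin-H EGE, 10uM (KM). Assay mix: 5nM enzyme, 50mM KPO4; 60 min at 37C with NADPH regeneration. Data normalized against 57uM ketoconazole.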

Setting [20] is: measured here: cell count channel max response.
Setting [21] is: measured here: lipid channel max response.

Chain of Rap guanine nucleotide exchange factor 4 (Homo sapiens) (Q8WZA2 whole entry, looked up): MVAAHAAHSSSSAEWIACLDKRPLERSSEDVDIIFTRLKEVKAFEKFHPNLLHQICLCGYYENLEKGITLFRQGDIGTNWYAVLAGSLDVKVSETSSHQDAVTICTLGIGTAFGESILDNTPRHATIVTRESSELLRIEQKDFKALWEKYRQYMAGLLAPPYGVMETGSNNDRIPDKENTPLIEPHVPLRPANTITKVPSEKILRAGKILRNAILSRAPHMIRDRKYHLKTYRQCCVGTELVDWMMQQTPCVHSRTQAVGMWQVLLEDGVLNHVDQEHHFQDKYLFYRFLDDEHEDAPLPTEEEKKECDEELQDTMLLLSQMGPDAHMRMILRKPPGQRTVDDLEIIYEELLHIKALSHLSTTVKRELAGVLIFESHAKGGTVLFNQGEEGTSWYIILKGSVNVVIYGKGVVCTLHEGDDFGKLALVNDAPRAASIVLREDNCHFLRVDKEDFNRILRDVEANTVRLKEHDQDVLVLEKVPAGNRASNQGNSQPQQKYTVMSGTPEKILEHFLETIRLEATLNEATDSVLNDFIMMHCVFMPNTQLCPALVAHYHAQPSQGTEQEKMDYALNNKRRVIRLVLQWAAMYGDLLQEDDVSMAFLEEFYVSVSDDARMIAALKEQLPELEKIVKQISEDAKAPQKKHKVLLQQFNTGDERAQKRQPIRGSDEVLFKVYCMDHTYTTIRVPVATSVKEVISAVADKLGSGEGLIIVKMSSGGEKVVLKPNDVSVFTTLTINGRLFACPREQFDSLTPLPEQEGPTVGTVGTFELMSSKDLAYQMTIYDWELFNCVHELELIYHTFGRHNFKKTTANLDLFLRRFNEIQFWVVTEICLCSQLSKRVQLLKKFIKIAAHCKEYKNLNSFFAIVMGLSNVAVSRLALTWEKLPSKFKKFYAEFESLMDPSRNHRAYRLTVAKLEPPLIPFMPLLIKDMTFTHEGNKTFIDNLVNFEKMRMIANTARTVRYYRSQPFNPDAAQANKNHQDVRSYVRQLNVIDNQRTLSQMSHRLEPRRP
Chain of Rap guanine nucleotide exchange factor 3 (Homo sapiens) (O95398 whole entry, looked up): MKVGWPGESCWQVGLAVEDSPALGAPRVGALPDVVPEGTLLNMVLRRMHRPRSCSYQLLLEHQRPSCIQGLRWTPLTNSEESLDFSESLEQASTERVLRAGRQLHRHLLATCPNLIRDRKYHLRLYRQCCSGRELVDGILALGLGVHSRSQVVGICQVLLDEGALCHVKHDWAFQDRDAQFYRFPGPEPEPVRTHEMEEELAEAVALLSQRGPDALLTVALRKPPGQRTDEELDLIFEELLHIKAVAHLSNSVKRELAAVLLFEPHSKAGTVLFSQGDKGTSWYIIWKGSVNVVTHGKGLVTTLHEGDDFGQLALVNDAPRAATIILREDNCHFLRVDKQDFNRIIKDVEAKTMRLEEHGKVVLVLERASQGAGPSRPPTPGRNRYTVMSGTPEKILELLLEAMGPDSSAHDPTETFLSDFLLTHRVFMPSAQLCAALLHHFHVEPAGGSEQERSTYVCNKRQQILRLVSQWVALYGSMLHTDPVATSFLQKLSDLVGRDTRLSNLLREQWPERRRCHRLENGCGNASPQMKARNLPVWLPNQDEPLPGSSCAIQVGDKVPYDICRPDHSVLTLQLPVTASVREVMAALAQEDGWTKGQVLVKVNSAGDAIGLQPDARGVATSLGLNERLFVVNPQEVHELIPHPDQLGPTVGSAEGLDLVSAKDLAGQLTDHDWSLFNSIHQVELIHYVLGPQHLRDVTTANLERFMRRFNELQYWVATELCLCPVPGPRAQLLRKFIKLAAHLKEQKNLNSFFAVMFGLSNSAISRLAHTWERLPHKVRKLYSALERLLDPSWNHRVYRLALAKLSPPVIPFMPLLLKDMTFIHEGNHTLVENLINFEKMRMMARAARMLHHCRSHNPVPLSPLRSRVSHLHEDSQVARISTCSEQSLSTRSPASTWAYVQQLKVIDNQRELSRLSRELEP
Chain of Cytochrome P450 3A4 (Homo sapiens) (P08684 whole entry, looked up): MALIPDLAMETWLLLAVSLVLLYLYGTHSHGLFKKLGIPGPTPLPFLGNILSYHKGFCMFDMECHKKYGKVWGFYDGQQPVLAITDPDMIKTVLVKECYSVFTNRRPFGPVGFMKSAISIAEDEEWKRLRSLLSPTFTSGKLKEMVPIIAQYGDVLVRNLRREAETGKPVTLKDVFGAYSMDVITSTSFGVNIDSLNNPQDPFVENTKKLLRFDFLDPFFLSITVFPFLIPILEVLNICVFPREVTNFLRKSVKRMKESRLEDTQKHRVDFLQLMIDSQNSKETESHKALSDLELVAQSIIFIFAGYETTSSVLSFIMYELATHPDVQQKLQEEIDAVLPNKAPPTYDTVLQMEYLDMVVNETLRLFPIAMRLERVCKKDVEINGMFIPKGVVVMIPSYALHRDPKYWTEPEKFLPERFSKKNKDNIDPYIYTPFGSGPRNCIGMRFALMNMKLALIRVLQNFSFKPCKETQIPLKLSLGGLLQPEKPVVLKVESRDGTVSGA
Chain of Ubiquitin carboxyl-terminal hydrolase 1 (Homo sapiens) (O94782 whole entry, looked up): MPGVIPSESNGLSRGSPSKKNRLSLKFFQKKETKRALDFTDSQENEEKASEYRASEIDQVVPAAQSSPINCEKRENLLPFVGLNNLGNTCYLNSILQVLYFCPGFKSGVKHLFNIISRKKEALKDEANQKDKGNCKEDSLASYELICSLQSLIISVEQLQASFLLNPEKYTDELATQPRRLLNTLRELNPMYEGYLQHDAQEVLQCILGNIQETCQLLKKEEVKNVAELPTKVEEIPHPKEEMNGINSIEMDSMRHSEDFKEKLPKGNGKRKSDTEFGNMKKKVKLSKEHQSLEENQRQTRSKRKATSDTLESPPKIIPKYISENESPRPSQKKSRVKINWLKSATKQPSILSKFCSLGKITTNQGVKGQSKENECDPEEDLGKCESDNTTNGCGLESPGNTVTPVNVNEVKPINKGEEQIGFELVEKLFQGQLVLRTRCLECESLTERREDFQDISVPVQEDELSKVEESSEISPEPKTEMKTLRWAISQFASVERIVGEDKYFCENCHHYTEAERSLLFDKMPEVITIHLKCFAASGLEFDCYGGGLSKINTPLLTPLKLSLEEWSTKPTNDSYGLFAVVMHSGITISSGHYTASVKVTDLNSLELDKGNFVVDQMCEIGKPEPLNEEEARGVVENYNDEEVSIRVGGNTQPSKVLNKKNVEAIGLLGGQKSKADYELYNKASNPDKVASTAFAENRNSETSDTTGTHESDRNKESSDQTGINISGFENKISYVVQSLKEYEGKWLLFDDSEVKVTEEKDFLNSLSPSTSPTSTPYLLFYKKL
Chain of Glucocorticoid receptor (Homo sapiens) (P04150 whole entry, looked up): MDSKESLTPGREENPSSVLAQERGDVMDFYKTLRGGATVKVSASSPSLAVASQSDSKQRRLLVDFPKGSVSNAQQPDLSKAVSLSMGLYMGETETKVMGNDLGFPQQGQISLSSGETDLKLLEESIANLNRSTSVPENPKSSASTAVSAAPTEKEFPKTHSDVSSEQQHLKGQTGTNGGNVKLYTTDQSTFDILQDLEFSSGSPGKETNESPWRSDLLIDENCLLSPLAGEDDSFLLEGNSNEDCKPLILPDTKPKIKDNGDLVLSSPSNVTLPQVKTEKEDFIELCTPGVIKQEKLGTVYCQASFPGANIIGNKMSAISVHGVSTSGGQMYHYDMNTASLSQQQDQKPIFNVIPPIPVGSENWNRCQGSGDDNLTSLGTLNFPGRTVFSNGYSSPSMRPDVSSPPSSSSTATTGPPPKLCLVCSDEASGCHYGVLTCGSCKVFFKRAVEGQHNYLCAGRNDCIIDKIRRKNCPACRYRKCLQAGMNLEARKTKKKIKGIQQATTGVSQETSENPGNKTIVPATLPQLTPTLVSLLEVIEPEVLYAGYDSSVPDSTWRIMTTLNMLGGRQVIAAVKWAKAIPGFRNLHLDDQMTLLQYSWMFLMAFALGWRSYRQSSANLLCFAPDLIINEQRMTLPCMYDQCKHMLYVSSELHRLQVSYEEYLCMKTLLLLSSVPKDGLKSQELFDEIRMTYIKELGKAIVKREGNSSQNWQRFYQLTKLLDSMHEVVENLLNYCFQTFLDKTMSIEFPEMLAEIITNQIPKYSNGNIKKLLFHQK
Chain of Cytochrome P450 1A2 (Homo sapiens) (P05177 whole entry, looked up): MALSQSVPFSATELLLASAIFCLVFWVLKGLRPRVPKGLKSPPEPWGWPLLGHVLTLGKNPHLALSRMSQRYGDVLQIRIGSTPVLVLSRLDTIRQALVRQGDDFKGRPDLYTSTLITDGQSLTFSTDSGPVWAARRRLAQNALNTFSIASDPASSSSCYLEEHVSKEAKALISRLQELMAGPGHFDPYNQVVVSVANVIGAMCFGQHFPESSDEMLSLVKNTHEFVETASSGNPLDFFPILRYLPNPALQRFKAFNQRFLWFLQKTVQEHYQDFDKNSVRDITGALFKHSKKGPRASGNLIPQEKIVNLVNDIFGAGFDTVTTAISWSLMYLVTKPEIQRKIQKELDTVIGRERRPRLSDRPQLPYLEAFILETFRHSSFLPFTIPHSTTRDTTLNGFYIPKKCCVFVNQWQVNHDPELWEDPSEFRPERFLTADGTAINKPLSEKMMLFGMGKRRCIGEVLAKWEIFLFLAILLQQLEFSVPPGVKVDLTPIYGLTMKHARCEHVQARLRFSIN
Chain of Lysosomal acid glucosylceramidase (Homo sapiens) (P04062 whole entry, looked up): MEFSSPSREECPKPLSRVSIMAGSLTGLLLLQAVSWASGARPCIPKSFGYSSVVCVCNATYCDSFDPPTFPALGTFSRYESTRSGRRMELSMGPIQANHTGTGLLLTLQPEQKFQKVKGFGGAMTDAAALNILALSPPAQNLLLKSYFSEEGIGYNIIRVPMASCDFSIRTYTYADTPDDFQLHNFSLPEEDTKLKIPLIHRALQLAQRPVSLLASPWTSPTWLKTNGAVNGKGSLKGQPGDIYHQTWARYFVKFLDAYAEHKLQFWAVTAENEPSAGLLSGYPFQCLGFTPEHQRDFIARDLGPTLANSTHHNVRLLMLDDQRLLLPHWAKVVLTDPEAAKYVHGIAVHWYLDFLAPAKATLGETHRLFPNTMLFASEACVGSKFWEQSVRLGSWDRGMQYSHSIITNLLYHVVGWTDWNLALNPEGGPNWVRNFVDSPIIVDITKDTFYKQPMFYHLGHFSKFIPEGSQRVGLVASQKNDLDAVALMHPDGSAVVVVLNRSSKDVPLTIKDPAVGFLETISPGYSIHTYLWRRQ

With `CC1=CC2C(CC1=O)C(C)=CCC2C(C)C` (stereo not given), the Potency entry in [1], in [2], in [5], in assay [6], in assay [7] and in assay [8] was “inactive” throughout. Further, the call in assay [3] was inactive. The activity change, negative = inhibition in [4] (at 57.5 µM (top of the series)) was 1.38% (inactive). For the same compound, the max response is 3.62% in assay [4] (setting [20]) and 5.28% in assay [4] (setting [21]). The Potency in assay [9] was 39.3 µM (active).

Take `CCOC(=O)c1c(C)cc(OC)cc1O`: the Potency entry in assay [10], in assay [2], in assay [5], in assay [6], in assay [7] and in assay [8] was “inactive” each time. The outcome in assay [3] was inactive. The activity change, negative = inhibition in [4] (at 57.5 µM (top of the series)) was -10.6% (inactive). The max response was 3.28% in [4] (setting [20]) and -5.56% in assay [4] (setting [21]).

In the case of `COc1ccc2c(c1)OCc1c-2oc2cc(OC)ccc12`, the Potency result in [10], in assay [2], in assay [6], in assay [7], in assay [8] and in [9] was “inactive” each time. Further, the outcome in assay [3] was inactive. Also, in assay [4] (at 57.5 µM (top of the series)), the activity change, negative = inhibition was 8.22% (inactive). In addition, the max response in assay [4] (setting [20]) was -1.79%; in assay [4] (setting [21]), 8.38%.

As to `O=c1c(O)c(-c2ccc(O)c(O)c2)oc2c(OC3OC(CO)C(O)C(O)C3O)c(O)cc(O)c12` (stereo not given), the Potency entry in [10], in assay [2], in assay [5], in assay [6], in [7] and in [8] was “inactive” each time. Besides, the Potency result in [9] is “inactive”. The result in assay [3] was inactive. The activity change, negative = inhibition in assay [4] (at 57.5 µM (top of the series)) is 0.918% (inactive). Besides, the max response in [4] (setting [20]) is -2.75%; in [4] (setting [21]) it was 7.27%.

As to `COc1cccc(-c2nc(Nc3ccncc3)c3ccccc3n2)c1`, the Potency in assay [11] was 2.53 µM (active); in assay [13] it was 0.794 µM (active); in [15], > 46 µM (inactive); in assay [16], > 46 µM (inactive); in assay [1] it was 2.51 µM (active); in [19], 3.16 µM (active). The Potency in assay [5] was 39.8 µM (active). The activity change, negative = inhibition in assay [12] was -6.31% (inactive); in [4] (at 57.5 µM (top of the series)), -7.83% (inactive). Besides, the activity, negative = inhibition in [14] is -15.1% (inactive). Also, the Potency result in assay [17], in [18], in assay [10], in [2], in [6] and in [9] was “inactive” in each case. The compound was classed as inactive in assay [3]. Also, the max response in assay [4] (setting [20]) is -14.4%; in [4] (setting [21]) it was -19.7%.

Consider `Nc1nc2n[nH]nc2c(=O)[nH]1`, for which the activity change, negative = inhibition in assay [12] was -1.23% [at 17.2 µM] (inactive); in [4] (at 25.7 µM (top of the series)), -1.04% (inactive). Moreover, the Potency result in assay [13], in assay [18], in [5], in assay [6], in [7] and in [8] was “inactive” each time. Also, the Potency result in [9] was “inactive”. The activity, negative = inhibition in assay [14] is -26.9% [at 17.2 µM] (inactive). Further, the Potency in assay [15] and in assay [16] was > 20.6 µM (inactive) throughout. The max response in assay [4] (setting [20]) stood at 15.7%; in [4] (setting [21]), 11%.
